A short description of assay [1]: qHTS assay for small molecule agonists of the p53 signaling pathway (AID 651631; calls by dose curve; further: nearly all actives have a fitted effect of over 15% in size; further: potency means the concentration at half of the fitted maximal effect). An outline of the steps: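 Fluorescence intensity from cleaved LiveBLAzer B/G substrate (2 h, room temperature) served as the signal. Beforehand, HCT-116 reporter cells bearing p53 response elements were treated 16 h at 37 °C with DMSO-dissolved compounds.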
A short description of assay [2]: qHTS assay for small molecules that induce genotoxicity in human embryonic kidney cells expressing luciferase-tagged ATAD5 (AID 651632). Further: nearly all actives have a fitted effect of over 15% in size. The method, boiled down: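 Quantitative HTS in HEK293T expressing luciferase-tagged ATAD5, whose levels rise upon DNA damage. Exposure ran 16 hr at 37C and 5% CO2, with luminescence read 30 min after Amplite addition at room temperature.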
Background: qHTS replaces the single test concentration by a dilution series.

The nature of assay [3]: qHTS assay for small molecule agonists of the p53 signaling pathway - cell viability (AID 651633; calls by dose curve; further: nearly all actives have a fitted effect of over 30% in size; further: potency means the concentration at half of the fitted maximal effect). An outline of the steps: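 p53RE-bla cells were treated with compound for 16 hours at 37 C. Cytotoxicity was then measured as CellTiter-Glo luminescence after 30 min at room temperature.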
Assay [4] is described as follows: qHTS assay for small molecules that induce genotoxicity in human embryonic kidney cells expressing luciferase-tagged ATAD5 - cell viability (AID 651634; calls by dose curve; further: nearly all actives have a fitted effect of over 25% in size; further: potency means the concentration at half of the fitted maximal effect). An outline of the steps:
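After 15.5 hr incubation with compound at 37C, 5% CO2, HEK293T ATAD5-luciferase cells received CellTiter-Fluor reagent; fluorescence intensity was quantified following 30 min at 37C.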

Assay [5] in a line: qHTS assay for small molecule disruptors of the mitochondrial membrane potential - cell viability (AID 720634; calls by dose curve; further: nearly all actives have a fitted effect of over 20% in size; further: potency means the concentration at half of the fitted maximal effect). An outline of the steps: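 ATP-based luminescent viability readout (CellTiter-Glo, 30 min, room temperature) in HepG2 cells multiplexed with the m-MPI membrane potential dye; compound exposure lasted 1 hr at 37 C.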
A short description of assay [6]: qHTS assay for small molecule disruptors of the mitochondrial membrane potential (AID 720635). Further: potency means the concentration at half of the fitted maximal effect. The method, boiled down: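 HepG2 cells exposed to compound 1 hr at 37C, then Mito-MPS dye 30 min. Ratio read of aggregate (540/590 nm) versus monomer (490/535 nm) fluorescence.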
The nature of assay [7]: qHTS assay to test for compound auto fluorescence at 590 nm (red) in HepG2 cells (AID 720674). An outline of the steps:
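Fluorescence at 590 nm emission following 540 nm excitation was recorded from HepG2 wells one hour after compound transfer, with DMSO-only wells as vehicle and Rose Bengal sodium equivalency as the scale.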

The nature of assay [8]: qHTS assay to test for compound auto fluorescence at 535 nm (green) in HepG2 cells (AID 720675).
Assay [9] in a line: qHTS assay to test for compound auto fluorescence at 460 nm (blue) in HEK293 cells (AID 720678). Further: potency means the concentration at half of the fitted maximal effect. The method, boiled down:
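HEK293 cells (2,000/well, medium with 10% dialyzed FBS) attached 4-5 hr, then exposed to compound overnight at 37C, 5% CO2. Blue fluorescence read at 405/460 nm, with triamterene as reference fluorophore.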

The nature of assay [10]: qHTS assay to test for compound auto fluorescence at 590 nm (red) in HEK293 cells (AID 720679). An outline of the steps: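 HEK293 cells (2,000/well, 10% dialyzed FBS) attached 4-5 hr, then dosed with compound or DMSO and incubated overnight at 37C, 5% CO2. Red fluorescence read at 540/590 nm, Rose Bengal sodium as reference fluorophore.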

Several values for one entry are separate records, joined by “and”; a condition that tells them apart may be missing. Equal values may be shown once. Unmarked numbers belong to inactive results. Records with an inconclusive call do not appear. Activity calls are given as the source filed them. Unless noted, the call rests on the fitted dose curve; in most records, active means well fitted curve in the direction sought with a large enough effect in the repeat runs; inconclusive means weak or mixed curves; inactive means no such curve, though single readings can be large; an effect the other way counts as inactive or inconclusive.
On the % scale 0 is the no-effect control and ±100 the full control effect; tags describe the fitted curve by direction and shape or compound fluorescence and quenching.

With `CN(C)CCc1c[nH]c2ccc(O)cc12`, the Potency entry in assay [1], in assay [2], in assay [3], in assay [4], in [5] and in assay [6] was “inactive” throughout. For the same compound, the Potency result in [9] is “inactive”. Besides, the call in [7], in assay [8] and in assay [10] was inactive.

`CC(C)CCCCCOC(=O)c1ccccc1C(=O)OCCCCCC(C)C`: the Potency result in assay [1], in assay [2], in [3], in assay [4], in [5] and in assay [9] was “inactive” throughout. Further, the compound was called inactive in assay [7], in assay [8] and in assay [10].

On to `NNC(=O)c1ccccc1`, for which the Potency entry in [1], in assay [2], in [3], in assay [4], in [5] and in [9] was “inactive” throughout. Further, the compound was classed as inactive in assay [7], in assay [8] and in assay [10].

In the case of `COC(=O)N(C(=O)N1CO[C@@]2(C(=O)OC)Cc3cc(Cl)ccc3C2=N1)c1ccc(OC(F)(F)F)cc1`, the Potency was 46.9 µM (active) in assay [1], 3.32 µM (active) in assay [5] and 13.2 µM (active) in [6]. Besides, the Potency result in assay [2], in assay [3], in assay [4] and in assay [9] was “inactive” throughout. In addition, the outcome in [7], in assay [8] and in assay [10] was inactive.

Regarding `CCOC(=O)OC1=C(c2cc(C)ccc2C)C(=O)NC12CCC(OC)CC2` (stereo unspecified), the Potency in [1] is 68.5 µM (active); in assay [5] it was 10.9 µM (active); in [6], 21.7 µM (active). For the same compound, the Potency result in assay [2], in [3], in assay [4] and in assay [9] was “inactive” throughout. For the same compound, the result in assay [7], in [8] and in assay [10] was inactive.

In the case of `O=C(CCl)C(Cl)Cl`, the Potency was 13.8 µM (active) in [1], 55 µM (active) in assay [4], 49 µM (active) in assay [5] and 61.7 µM (active) in assay [6]. The Potency result in [2], in [3] and in [9] was “inactive” throughout. For the same compound, the outcome in assay [7], in assay [8] and in assay [10] was inactive.

For `CC(C)OS(C)(=O)=O`, the Potency result in assay [1], in [2], in [3], in [4], in assay [5] and in assay [9] was “inactive” throughout. Moreover, the compound was classed as inactive in assay [7], in assay [8] and in [10].

For `COc1cc(N)c(Cl)cc1C(=O)NC1CN2CCC1CC2` (stereo unspecified), the Potency entry in [1], in assay [2], in [3], in assay [4], in assay [5] and in assay [6] was “inactive” throughout. The Potency result in assay [9] was “inactive”. Besides, the compound was classed as inactive in assay [7], in [8] and in [10].

As to `CC(c1ccc(O)cc1)c1ccc(O)cc1`, the Potency entry in assay [1], in assay [2], in assay [3], in assay [4], in [5] and in assay [9] was “inactive” throughout. Besides, in assay [6], the Potency is 25.6 µM (active). For the same compound, the call in assay [7], in [8] and in [10] was inactive.

`CCCCCCCCCCCCCN1CC(C)OC(C)C1` (stereo unspecified): the Potency entry in assay [1], in assay [2], in assay [3], in assay [4], in assay [5] and in assay [9] was “inactive” each time. In addition, the compound was called inactive in [7], in [8] and in assay [10].

In the case of `FC(Cl)(Cl)Cl`, the Potency entry in assay [1], in assay [2], in assay [3], in assay [4], in assay [5] and in [9] was “inactive” throughout. The outcome in [7], in assay [8] and in [10] was inactive.

Take `c1ccc2cc3c(cc2c1)-c1cccc2cccc-3c12`: the Potency in assay [1] is 1.7 µM (active); in assay [9], 3.55 µM [fluorescent] (active). Besides, the Potency result in assay [2], in assay [3], in assay [4] and in assay [5] was “inactive” in each case. In addition, the outcome in assay [7], in assay [8] and in assay [10] was inactive.

`CC(C)OC(=S)S`: the Potency result in [1], in assay [2], in assay [3], in [4], in assay [5] and in [9] was “inactive” in each case. Moreover, the compound was called inactive in assay [7], in assay [8] and in [10].

As for `O=C1NCN(c2ccccc2)C12CCN(CC1COc3ccccc3O1)CC2` (stereo unspecified), the Potency result in assay [1], in assay [2], in assay [3], in assay [4], in assay [5] and in assay [6] was “inactive” throughout. In addition, in [9], the Potency result was “inactive”. Moreover, the compound was classed as inactive in assay [7], in assay [8] and in assay [10].

Consider `CCN`, for which the Potency result in [1], in assay [2], in assay [3], in assay [4], in assay [5] and in [6] was “inactive” each time. In addition, the Potency result in [9] is “inactive”. For the same compound, the compound was called inactive in assay [7], in assay [8] and in [10].

Take `CCCCCCCCCCCCCCCC[n+]1ccccc1`: the Potency in [1] was 26.6 µM (active) and 71.7 µM (active); in assay [3] it was 67.6 µM (active) [middle of 4 runs]; in assay [4], 63.9 µM (active) and 48.6 µM (active); in assay [5], 63.9 µM (active) and 60.3 µM (active); in assay [6], 24.3 µM (active) [middle of 4 runs]. The Potency entry in assay [2] and in assay [9] was “inactive” throughout. In addition, the outcome in [7], in assay [8] and in assay [10] was inactive.

In the case of `Oc1ccc(C(c2ccc(O)cc2)(C(F)(F)F)C(F)(F)F)cc1`, the Potency was 60.8 µM (active) and 54.5 µM (active) in assay [1]; 68.2 µM (active) and 43.3 µM (active) in assay [3]; 2.72 µM (active) and 4.86 µM (active) in [6]. Moreover, the Potency result in assay [2], in [4], in assay [5] and in assay [9] was “inactive” each time. Moreover, the compound was called inactive in assay [7], in [8] and in assay [10].

With `C[C@@H]1O[C@@H](O[C@@H]2C=C3CC[C@@H]4[C@H](CC[C@]5(C)[C@@H](c6ccc(=O)oc6)CC[C@]45O)[C@@]3(C)CC2)[C@H](O)[C@H](O)[C@H]1O`, the Potency entry in [2] and in assay [5] was “inactive” throughout. The Potency in [3] was 7.2 nM (active); in assay [4], 0.0227 µM (active); in assay [6] it was 0.0639 µM (active). In assay [7], the fluorescence, relative to Rose Bengal is 0.222% [at 18.6 µM]. Also, in [8], the fluorescence, % of fluorescein control is -0.0054% [at 18.6 µM]. For the same compound, the fluorescence, % of triamterene in [9] is 0.167% [at 18.6 µM]. Moreover, the fluorescence, % of fluorescent control in assay [10] is -0.104% [at 18.6 µM].

For the compound `CCCCCCCCCCCCCC[P+](CCCCCC)(CCCCCC)CCCCCC` (tested in a mixture with another compound), the Potency result in assay [2] and in assay [9] was “inactive” in each case. Further, the Potency is 15400 nM (active) in assay [3], 21.7 µM (active) in assay [4], 24.3 µM (active) in [5] and 0.243 µM (active) in assay [6]. Further, the result in assay [7], in assay [8] and in assay [10] was inactive.

Regarding `CC(C)CCCCCCCOP(=O)(Oc1ccccc1)Oc1ccccc1`, the Potency result in [1], in [3] and in [9] was “inactive” in each case. For the same compound, the result in assay [7], in assay [8] and in assay [10] was inactive.

For the compound `Cc1ccc(OP(=O)(Oc2ccccc2)Oc2ccccc2)cc1`, the Potency entry in assay [1], in assay [2], in assay [3], in [4] and in [9] was “inactive” throughout. The Potency in assay [6] is 0.983 µM (active). Moreover, the outcome in assay [7], in assay [8] and in assay [10] was inactive.

The values above are taken from PubChem BioAssay (Tox21).
